Test results: the OligoGym collection

These sequences were tested against GNAQ (assay: pooled miR-30 sensor sort-seq; sequence = guide strand). Details: shRNA.
Also: reference of the scale not given here.

| Sequence | sensor-assay potency score (higher = more potent) |
| --- | --- |
| TTGATAAACGTACTCTTGCCAC | -0.533 |
| ATAATTGATATTCTCGTCGTCT | 0.0326 |
| TTGTATGGGATCTTGAGTGTGT | 0.798 |
| TCTAAGCACATCTTGTTGCGTA | 0.35 |
| TTTAAGAACAGAATAACCGAGG | -0.0655 |
| TTGTGCATGAGCCTTATTGTGC | -1.26 |
| TCGTCTATCATAGCATTCCTGG | -1.02 |

The sequences below were run against GNAT1 in the same assay as above. Details: shRNA.

| Sequence | sensor-assay potency score (higher = more potent) |
| --- | --- |
| TAGTCCGGGAAACAGATGCTGA | -1.24 |
| TTGACGTTCTGCGTGTCGGTGG | 0.245 |
| TAGCGGTGGTTGCAGATGCTGT | -1.65 |
| TAATCTTCATCTGCTTGACGAT | -0.376 |
| TTGGGTCCATCGTAGTCCGGGA | -0.616 |
| TTCTTTTCCAGCTCCCTGGAGT | -0.257 |
| TTCGTCGTCCTCCACTAGCACC | -1.74 |
| TTGAGTGTGGTCATGGCGCGTA | -0.473 |
| TGCACCTTGATGTAGTTGCCGG | -1.2 |
| TAGATCTCCTTCACGTCGCGCC | -0.148 |
| TCCTTGATGATGATGTCGGTGA | -1.08 |
| TTTGACGTTCTGCGTGTCGGTG | -0.514 |
